# In ChEMBL document CHEMBL1157539, “Thousands of chemical starting points for antimalarial lead identification” (Nature, 2010):
# Test system: Plasmodium falciparum
# Experiment: GSK_TCMDC: Inhibition of Plasmodium falciparum 3D7 in whole red blood cells, using parasite LDH activity as an index of growth. Test compounds present at 2uM
# Type: functional
row,SMILES,Inhibition
1,O=C(NC1CCC(N2CCC(O)(c3ccc(F)cc3)CC2)CC1)c1cc2ccccc2[nH]1 (stereo not given),94%
2,O=C(Nc1ccc2c(c1)CCN(C1CCC1)CC2)c1cn(-c2ccccc2)nc1-c1ccccc1.O=C(O)C(F)(F)F,100%
3,COc1ccc(NCc2cccc(-c3cccc(CNCCc4ccccc4)c3)c2)cc1.O=C(O)C(F)(F)F,96%
4,CS(=O)(=O)N1CC2(CCN(CCC(NC(=O)NCc3ccc(Cl)c(Cl)c3)c3ccc(Cl)c(Cl)c3)CC2)c2ccccc21 (stereo not given),89%
5,N#Cc1ccc(-c2ccc(C(=O)NCCCCN3CCC(c4ccc5c(c4OCc4ccncc4)CCCC5)CC3)cc2)cc1,81%
6,Cc1c2c(nn1-c1ccccc1)C(c1ccccc1)N(c1ccccc1)C2=O (stereo not given),92%
7,O=C(/C=C/c1ccc(Cl)c(Cl)c1)NCCCCCN1CCC(NC(=S)Nc2cccc(Cl)c2)CC1,99%
8,COc1cccc(NC(=O)c2ccc(NCCCN3CCC(C)CC3)c([N+](=O)[O-])c2)c1,100%
9,N#Cc1ccc(Cn2ccc3c4c(N)nc(N)nc4ccc32)cc1,92%
10,CS(=O)(=O)CCNCc1nc(-c2ccc3c(=O)[nH]cnc3c2)cs1,86%
11,Cc1cc(C(=O)Nc2ccc(OCc3ccccc3)cc2)on1,87%
12,COc1ccc(CN2CCC(N3CCc4cc(NC(=O)c5cc(C)on5)ccc43)C2)cc1Cl (stereo not given),94%
13,CN1CCN(c2cccc(-c3nnc(-c4ccc(OCC(=O)NCc5cccc(C(F)(F)F)c5)c([N+](=O)[O-])c4)o3)c2)CC1,90%
14,COc1ccc2nc(C)cc(Nc3ccc(Cl)c(Cl)c3)c2c1,100%
15,Cl.Nc1nc(Nc2ccc(Cl)cc2)nc2ccccc12,100%
16,CC(C)CCCC(C)NC[C@@H](O)[C@H](Cc1ccccc1)NC(=O)c1cc(N2CCCC2=O)cc(N(c2ccccc2)S(C)(=O)=O)c1 (stereo not given in full),99%
17,CCN(CC)CCCOC(=O)c1ccc2c(c1)-c1ccc(C(=O)OCCCN(CC)CC)c3cccc-2c13.Cl,98%
18,Cc1cc(N(C)C)nc(Nc2ccc(NC(=O)c3ccccc3C)cc2)n1,93%
19,CS(=O)(=O)CCNCc1nc(-c2ccc3ncnc(Nc4ccc(OCc5ccccc5)c(Cl)c4)c3c2)cs1.Cl,99%
20,CN(CCCN(C)c1cc(NC(=O)c2ccc(F)cc2)ccn1)Cc1cccc(F)c1.O=C(O)C(F)(F)F,83%

row,SMILES,Inhibition
1,Cc1cccc(NC(=O)Nc2cccc(-c3ccc(-c4nc5cc(C(F)(F)F)ccc5[nH]4)cc3)c2)c1,100%
2,CC(=O)c1ccc2nc[nH]c(=O)c2c1,96%
3,O=C(NCc1ccccc1)NC(CCCN1CCC(Oc2cccc(Cl)c2)CC1)c1ccc(Cl)c(Cl)c1 (stereo not given),81%
4,Oc1ccc2[nH]cc(C3CCN(CCCCCCCCCN4CCC(c5c[nH]c6ccc(O)cc56)CC4)CC3)c2c1,100%
5,CC(C)n1c(C2CCN(CC3CCN(C(=O)/C=C/c4ccc(Cl)c(Cl)c4)CC3)CC2)nc2ccccc21,94%
6,CC1CN(Cc2ccc(-c3ccc(-c4nc5cc(F)ccc5[nH]4)cc3)cc2)CC(C)O1.O=C(O)C(F)(F)F (stereo not given),96%
7,CCNC(=O)Nc1ccc(-c2cccc(-c3nc4cccc(C)c4[nH]3)c2)cc1,91%
8,Cc1cnc2cc3c(cc2c1N1CCN(C)CC1)NCC3,100%
9,COc1cccc(C2(c3cccc(OC)c3)N=C(N)N(CCCc3ccccc3)C2=O)c1.O=CO,98%
10,CCn1cc(C=C2Oc3c(ccc(O)c3CN3CCCCC3)C2=O)c2cc(OC)ccc21,99%
11,Cn1c(Sc2ncnc3sccc23)nc2ccccc21,100%
12,CNC(=O)C1Cc2c([nH]c3ccc(Cl)cc23)C2(CCN(CCc3ccccc3)CC2)N1 (stereo not given),98%
13,O=S(=O)(Nc1ccc(CCN2CCC(N3CCCCC3)CC2)cc1)c1ccc(Cl)cc1,100%
14,Cc1nc(N)nc(N)c1-c1ccc(Br)cc1,98%
15,CCCCCn1c(Sc2ccc(C#N)c([N+](=O)[O-])c2)nnc1-c1ccc(Cl)cc1,88%
16,COc1ccc(C=NN=c2c3ccccc3[nH]c3ccccc23)c2ccccc12,82%
17,CCCCC(=O)Nc1nc2ccc([N+](=O)[O-])cc2s1,91%
18,Cc1cccc2nc(-c3ccc(-c4ccc(CNCC(C)C)cc4)cc3)[nH]c12.O=C(O)C(F)(F)F,100%
19,Cc1ccc(NC(=O)Nc2ccccc2)cc1-c1ccc(C(=O)Nc2ccncc2)cc1,99%
20,Cc1ccc(NC(=O)c2c(C)noc2-c2snnc2C)cc1,92%
